The supplement of paper PMC6555819

Experiments:
Experiment in all cases: PBM binding z-score (relative to random genomic background probes); higher = stronger binding; sequences stand for … in GC…GCGATTGACAGCGTAGAATGAAGG
[1] = tested on: PPARg:RXRa DBDmut IVT, anti-RXR (DBD mutation: RXRa K156A/R161A, NR concentration 270 nM, RXRa partner concentration 90 nM)
Method in brief: (§1)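 Random background probes are the reference for binding z-scores. These scores derive from regression-normalized fluorescence on custom Agilent 4×180K protein-binding microarrays incubated 1 h with ligand-free nuclear receptor dimers. Binding was detected with antibodies against each partner (one per run).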

[2] = tested on: PPARg:RXRa IVT, anti-PPARg (NR concentration 270 nM, RXRa partner concentration 90 nM)
Method in brief: as §1

[3] = tested on: PPARg DBDmut:RXRa IVT, anti-PPARg (DBD mutation: PPARg1 K132A/R137A, NR concentration 270 nM, RXRa partner concentration 90 nM)
Method in brief: as §1

[4] = tested on: PPARg DBDmut IVT, anti-PPARg (DBD mutation: PPARg1 K132A/R137A, NR concentration 270 nM)
Method in brief: as §1

[5] = tested on: PPARg homodimer (NR concentration 180 nM)
Method in brief: as §1

[6] = tested on: PXR:RXRa (NR concentration 270 nM, RXRa partner concentration 90 nM)
Method in brief: as §1

[7] = tested on: PXR homodimer (NR concentration 270 nM)
Method in brief: as §1

[8] = tested on: RARa:RXR (NR concentration 270 nM, RXRa partner concentration 90 nM)
Method in brief: as §1

[9] = tested on: RARa homodimer (NR concentration 270 nM)
Method in brief: as §1

[10] = tested on: RARb:RXRa (NR concentration 270 nM, RXRa partner concentration 90 nM)
Method in brief: as §1

[11] = tested on: RARb homodimer (NR concentration 270 nM)
Method in brief: as §1

[12] = tested on: RARg:RXRa (NR concentration 270 nM, RXRa partner concentration 90 nM)
Method in brief: as §1

[13] = tested on: RARg homodimer (NR concentration 270 nM)
Method in brief: as §1

[14] = tested on: RXRa DBDmut IVT, anti-RXR (DBD mutation: RXRa K156A/R161A, NR concentration 90 nM)
Method in brief: as §1

[15] = tested on: RXRa homodimer (NR concentration 180 nM)
Method in brief: as §1

[16] = tested on: THRa:RXRa (NR concentration 90 nM, RXRa partner concentration 90 nM)
Method in brief: as §1

[17] = tested on: THRa homodimer (NR concentration 90 nM)
Method in brief: as §1

[18] = tested on: VDR homodimer (NR concentration 270 nM)
Method in brief: as §1

Sequence	PBM binding z-score [1]	PBM binding z-score [2]	PBM binding z-score [3]	PBM binding z-score [4]	PBM binding z-score [5]	PBM binding z-score [6]	PBM binding z-score [7]	PBM binding z-score [8]	PBM binding z-score [9]	PBM binding z-score [10]	PBM binding z-score [11]	PBM binding z-score [12]	PBM binding z-score [13]	PBM binding z-score [14]	PBM binding z-score [15]	PBM binding z-score [16]	PBM binding z-score [17]	PBM binding z-score [18]
CCGCCTGGGGCAGAAAGGTTACCATACCATCCGG	-0.75	-0.444	-1.12	-1.51	0.297	0.861	-0.276	1.49	-0.241	1.83	2.37	1.47	1.32	-0.959	1.55	1.03	-0.231	0.052
TCATATAGGTTAATGCTAGGTGAAAGTCCGATCT	4.99	4.12	1.41	0.726	1.47	1.13	0.465	1.52	1.51	1.43	1.41	1.98	1.16	1.64	1.48	2.53	1.08	0.748
TATCGGAGGACACGAAAGGTCAGAGCTCGACATC	0.425	2.37	0.89	0.344	2.86	4.25	0.981	4.73	1.49	4.37	5.03	4.79	5.31	0.361	4.07	3.95	1.59	1.67
CCTACTGGGCCACGAAAGGTCATTGTTTCAGTGA	5.79	6.05	1.13	0.571	3.37	5.45	2.06	5.42	0.917	4.06	4.64	4.55	4.31	0.971	5.09	3.94	0.739	2.75
CCTTACGGTTCACTCCAGGTTATAGCATCGGAGT	0.278	0.401	0.147	1.01	1.62	3.53	1.46	2.25	1.57	1.29	1.62	1.48	0.86	3.44	1.89	4.66	1.33	3.65
CCTAGCAGGCCAATCTTGGTCACTCAAGGCTTGA	1.37	0.831	-0.756	-1.03	-0.618	-0.565	-0.712	-0.332	-1.07	0.275	0.0668	-0.196	0.118	-0.0196	-0.417	0.909	-0.83	-0.655
TGTGAAAGTTCAAAGGTAACGTAAGTATCCACAC	-0.131	3.37	1.69	1.46	2.73	5.64	4.19	6.09	1.81	4.74	3.75	5.88	5.56	4.17	7	3.13	0.137	3.9
TCGAGTAGGTTACCAATCGGGCATTCAGCTTTCT	3.13	2.4	-0.0689	-0.723	-0.473	-0.159	-0.753	-0.172	-0.843	0.778	0.187	1.32	0.199	-0.0305	0.304	-0.223	-1.47	-1.01
CCGAGTAAGTTATGGGGCATTCAGGCAACGGTGA	0.876	0.12	0.0533	-0.856	0.399	-0.507	-0.558	-0.445	-0.0178	-0.111	0.181	-0.241	-0.0978	0.0937	-0.299	0.0579	-0.117	-0.0157
ACAGACAGGTGAGGGAAGGTAACTCAGCTGGACG	0.476	0.747	0.431	-0.614	-0.102	-0.00447	-0.0527	0.343	-0.347	0.622	0.595	0.445	0.526	-0.769	0.426	2.31	-0.12	-0.764
CCTCGGAGGACAACAGGAGGTCAGAGCGGCCAGA	0.0202	0.396	-0.758	-1.19	1.8	2.31	0.892	2.47	0.103	3	3.6	3.74	3.91	0.253	2.11	2.87	1.31	1.51
ATCTCTAGGTAAAAGTTGAGTGAATCCCGAGGAT	2.05	2.5	1.01	1.53	0.688	0.0685	0.147	0.3	0.494	0.471	0.0614	0.517	0.653	0.044	0.435	0.387	0.0583	-0.06
CCAGACAGGTGAAAAGTAACTCAGTCTGGTACGC	1.47	0.789	-0.595	-0.539	0.332	-0.0943	-0.142	0.133	0.489	0.36	-0.15	0.316	0.402	0.15	0.307	-0.0735	-0.599	-0.225
ACAGACAGGTGAGTGAAGGTAACGCAGCTGGACG	0.361	1.04	-1.24	-0.822	-0.463	-0.245	-0.327	0.359	-0.195	0.702	0.215	0.259	0.522	-0.546	0.362	1.83	-0.423	-0.319
CCGACTAGGGCAAGGTTACCATAACGCACAGCCA	4.54	4.32	-0.62	-0.559	1.27	0.169	-0.069	0.801	0.218	1.91	1.42	1.33	1.66	0.121	1.08	1.23	0.242	0.0806
ATATGTAGGTTATCGGGCCATTCAGTTTGCGCAT	7.31	6.82	2.32	3.56	1.89	0.605	1.06	0.558	1.09	1.08	1.07	0.874	0.93	0.832	0.911	1.24	0.971	1.34
TCTGCTAGGTCAACGATGGTCAGCTCATCTGCTA	4	4.36	2.19	-0.236	1.9	1.71	-1.45	2.37	-0.783	4.05	3.24	3.91	4.62	1.05	2.41	3.15	0.671	-0.436
GCAGACAGGTGAAACGCAGGTAACCCAGGGTGGC	0.158	0.862	-0.147	-0.879	-0.777	-0.365	-0.8	0.305	-1.34	0.601	0.0682	1.01	0.468	-1.51	0.96	1.52	-0.636	-1.22
ATATGTAGGTTAAGGGTCATTCACGTTGGTTCGC	7.26	8.08	3.39	2.65	4.43	4.79	0.957	5.91	1.47	3.54	3.78	4.72	3.42	2.33	6.15	3.36	1.12	4.09
TTGAGTAGGTTAGGGGCATTCAGAATGGCGTCGA	3.21	2.8	0.225	0.781	1.61	0.703	1.3	0.894	1.42	1.42	1.7	0.491	0.689	0.378	0.569	1.14	1.29	1.51
AATACAGGGTCATCGTAGGCCCGAGTACGCACAG	2.64	3.72	0.916	-0.158	1.25	3.92	0.581	4.7	0.922	4.23	3.43	5.52	5.24	3.34	6.9	3.72	1.41	3.29
CAAACTAGGTAACAGAGGTCAAAGTCCGTGCGTA	6.99	6.88	1.9	1.28	4.37	6	3.25	6.67	1.62	4.11	4.45	5.28	4.28	2.34	6.18	4.1	1.95	4.49
CGAACTAGGTCAAGAGGTCAAAGTCCGCTTCCCG	8.26	8.1	0.974	-0.335	5.23	6.23	3.31	7.7	2.18	5.48	5.66	8.2	7.63	2.69	8.43	4.34	2.51	3.88
GCTTGTAGATCAAGGTAAAGAAAGACTAAGCTAA	0.905	0.644	-0.0923	0.000518	-0.791	-0.53	-0.448	0.178	-0.716	-0.161	-0.851	-0.145	-0.335	-0.256	-0.197	0.48	-0.807	-0.505
TAGCCTAGGTCTGATCGGGCCAGTATACGCTATA	-0.797	-0.522	-0.763	-0.994	-0.906	-0.673	-1.05	-0.33	-1.47	-0.362	-0.807	-0.244	-0.187	-1.28	-0.358	0.71	-0.845	-0.912
ACTATTAGTTGACTAAGGGCAACCGATACGACGC	0.0727	0.783	0.688	0.819	0.638	0.652	0.92	0.766	0.98	1.53	1.55	0.953	1.33	0.698	0.794	1.72	0.967	0.874
GATACAGGGTCAAGTCCAGAGTACGCGTATTGAT	3.07	4.1	1.84	0.844	4.21	4.36	0.54	5.16	1.38	4.64	3.68	5.8	5.41	3.08	6.06	3.68	1.22	3.51
CCAGACAGGTGCAAGGTAACTCAGTCTGGTACGC	-0.395	-0.318	-0.426	-0.666	-0.0621	-0.444	-0.237	-0.146	-0.328	-0.0725	-0.106	-0.306	-0.108	0.584	0.00435	0.379	0.244	0.489
CCTACTGGGCCAGCAGGTCATTGATATCAACGTT	3.7	4.16	-0.155	-0.528	1.02	1.46	-0.0906	1.8	-0.335	1.88	2.26	2.03	1.62	-0.531	1.6	1.86	0.347	0.812
